# Compounds without any hit were thinned out: in the full panel of roughly 83,000, 20% have a hit.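 Plates (96-well) were seeded with cells, treated with compound at one concentration, and incubated for 48 hours before percent growth was determined.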 Unmarked numbers belong to inactive results. Active and inactive are the calls of the source. Rule for the calls: active = growth percent below 10; inactive = the rest.
# Tested on: MDA-MB-468 breast
# Assay: NCI-60 one-dose screen, 48 h (100 = growth as untreated, 0 = no growth, -100 = all killed)
# Settings: 10 µM unless noted
row,Compound,growth
1,CC1(C)CC([P+](c2ccccc2)(c2ccccc2)c2ccccc2)=NN1,-12.9% (active)
2,CC(C)C[C@@H]1N[C@@]2(C(=O)Nc3ccccc32)[C@@H](c2ccc(F)cc2)[C@@H]1C(=O)c1ccc(O)cc1,102%
3,CCN(C(=O)CN1CCN(c2cc3c(cc2F)c(=O)c(C(=O)O)cn3C2CC2)CC1)c1nc(-c2ccc(OC)cc2)cs1,60.9%
4,Cc1ccccc1-c1cc(Cc2ccc(F)cc2)c(=O)[nH]n1,109%
5,NCCNC(=O)c1cccc(COc2ccccc2NC(=O)c2cc(Cl)c(Cl)[nH]2)c1,96%
6,CCc1ccc(Oc2c(-c3ccc(OCc4ccc(Cl)cc4)cc3O)n[nH]c2C(F)(F)F)cc1,13.1%
7,N#Cc1c(N)n2c(nc1=Nc1ccc([N+](=O)[O-])cc1)sc1cc(Cl)ccc12,79.5%
8,CCOC(=O)/C(C#N)=C1/NNC(=Nc2cccnc2)S1,95.3%
9,CCN(CC)N=Nc1nn(C(=O)Nc2ccc(Cc3ccccc3)cc2)c2ccc(Cl)cc12,101%
10,CSc1nc(-c2cccc(NC(=O)CCl)c2)c(C#N)c(=O)n1C,-4.77% (active)
11,Cc1c(O)c(=O)ccn1C1CCC(CC2CCC(n3ccc(=O)c(O)c3C)CC2)CC1 (stereo not given),0.337% (active)
12,Cc1oc2nc[nH]c(=O)c2c1C(=O)/C=C/c1ccc(Br)cc1,-55.4% (active)
13,N#CC(C#N)C(C#N)C#N,99.7%
14,N#Cc1ccc(OCc2nc(N)nc(N)c2-c2ccc(Cl)c(Cl)c2)cc1,35.4%
15,O=P(O)(c1ccccc1)c1ccccc1I,89.5%
16,O=C(Nc1ccc(OS(=O)(=O)c2ccc(F)cc2)cc1)C1CCCCCC1,102%
17,CN1CCN(C)c2cncc(Br)c2C1=O,106%
18,COc1ccc(/C=C/C(=O)c2ccc(Oc3ncnc4ccccc34)cc2)cc1OC,28.4%
19,N#Cc1nc(-c2ccc(Cl)cc2)oc1N1CCC(S(=O)(=O)N2CCOCC2)CC1,97.5%
20,Cc1cc(C#Cc2ccccc2)ccc1-n1c(/C=C/c2cc(O)ccc2O)nc2ccccc2c1=O,-36.5% (active)

row,Compound,growth
1,CC(=O)Nc1ccc(Cl)cc1Cl,90.1%
2,c1ccc(Nc2ccccn2)cc1,111%
3,COc1cc2c3c(n(CCCNC4CCCC4)c(=O)c2cc1OC)-c1cc2c(cc1C3=O)OCO2,70.9%
4,O=C(CCCC(=O)Nc1ccc(-n2nnc3cc(Cl)c(Cl)cc32)cc1)Nc1ccc(-n2nnc3cc(Cl)c(Cl)cc32)cc1,18.9%
5,COCCCNc1nc(NC(=O)c2cc(Br)cc(C(F)(F)F)c2)cc(-c2cccnc2)n1,82.8%
6,CS(=O)(=O)c1nccc(-c2c(-c3ccc(OCCc4ccccc4)cc3)nc3sccn23)n1,-81.5% (active)
7,O=C(Nc1cccc(-n2cc(-c3ccncc3)c(-c3cc(O)cc(Cl)c3)n2)c1)c1cc(C(F)(F)F)cc(C(F)(F)F)c1,31.2%
8,O=C1C(Cl)=C(Nc2ccc(S(=O)(=O)N3CCOCC3)cc2)C(=O)c2ccccc21,74.1%
9,CCOC(=O)n1cc(C2=C(c3cn(C)c4ccccc34)COC2=O)c2ccccc21,29.5%
10,CC(C)C(C#N)(C(C)C)C(C)C,109%
11,COc1ccc(C(=O)c2cc(C)c(OC)c(C)c2)cc1OC(=O)CCl,37.7%
12,CC1O[C@@H](OC2[C@H](OC(=O)/C=C/c3ccc(O)c(O)c3)C(COC3O[C@H](C)C(O)C(O)[C@@H]3O)O[C@@H](OCCc3ccc(O)c(O)c3)[C@H]2O)[C@@H](O)C(O)[C@H]1O (stereo not given in full),106%
13,C[C@@H](Oc1cc(-c2cnn(C3CC4(CNC4)C3)c2)cnc1N)c1c(Cl)ccc(F)c1Cl,20.5%
14,O=C1c2cc(I)ccc2Oc2cc([N+](=O)[O-])ccc2N1c1ccc(Cl)cc1F,96.2%
15,COc1ccc(-c2ccc(-c3ccc(C(=N)N)cn3)o2)cc1,48.7%
16,C=CCN(/C=C1/C(=O)O[C@H](COC)[C@@]2(C)C1=C(O)C(=O)C1=C2[C@H](OC(C)=O)C[C@]2(C)C(=O)CC[C@@H]12)CC=C,-32.2% (active)
17,O=C(/C=C/c1cccc2ccccc12)Nc1ncc(Cc2ccccc2)s1,-14.4% (active)
18,O=C(Nc1ccc(F)cc1)c1c(NC(=O)C(F)(F)F)sc2c1CCCCC2,-17% (active)
19,Cn1cc(-c2nonc2-c2cn(C)c3ccc(Br)cc23)c2ccccc21,42.8%
20,O=c1oc2cc(OS(=O)(=O)c3ccccc3)ccc2c2c1CCCCC2,44.3%
